Results taken from PubChem BioAssay AID1159580 (chemical genetic matrix, 2015).
Out of some 5,500 compounds screened, about 2,000 (36%) were called active. About 18% were inconclusive and are not listed. No stated cut-off is given here; in the data, active means normalized growth mostly below about 0.91 (no sharp cut-off); inconclusive means no clear call, values can overlap the other calls; inactive means mostly above about 0.92. The list shows a part of the results.

Experiment: chemical genetic growth profiling, strain panel (AID 1159580);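 further: tested at 20 µM; growth read once vehicle control cultures reached saturation at 30 °C; 1 = growth at the plate median or of vehicle wells; lower values mean less growth of the strain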
Details: S. cerevisiae deletion strains, growth OD

Measured: normalized growth

NCC#Cc1ccccc1
inactive: locus YAL013W, strain DEP1, active compounds read low 1.04 | locus YAL040C, strain CLN3, active compounds read low 0.989 | locus YCL061C, strain MRC1 (second series), active compounds read low 1.01 | locus YDR150W, strain NUM1, active compounds read low 1.02 | locus YDR363W, strain ESC2, active compounds read low 1.02 | locus YER002W, strain NOP16, active compounds read low 1 | locus YGR229C, strain SMI1, active compounds read low 1.07 | locus YMR263W, strain SAP30, active compounds read low 1 | locus YMR307W, strain GAS1, active compounds read low 1.01 | locus YNL128W, strain TEP1, active compounds read low 1.01 | locus YNL153C, strain GIM3, active compounds read low 1.15 | locus YNL175C, strain NOP13, active compounds read low 1.01 | locus YNL197C, strain WHI3, active compounds read low 1.01 | locus YNL224C, strain SQS1, active compounds read low 1.01 | locus YOR083W, strain WHI5 (second series), active compounds read low 1.01 | locus YPL055C, strain LGE1, active compounds read low 1.04
